Measurements published in PubChem BioAssay (NCI).
Compounds without any hit were thinned out: in the full panel of roughly 83,000, 20% have a hit.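 Plates (96-well) were seeded with cells, treated with compound at one concentration, and incubated for 48 hours before percent growth was determined.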 Activity calls are given as the source filed them. The calls were made as follows: active = growth percent below 10; inactive = the rest.

Test system: MDA-MB-468 breast
Test: NCI-60 one-dose screen, 48 h (100 = growth as untreated, 0 = no growth, -100 = all killed)
Details: 10 µM unless noted

SMILES | growth
Cn1c(SCC(=O)Nc2ccc(-c3nc4ccc([N+](=O)[O-])cc4[nH]3)cc2)nc2ccccc2c1=O | 56.5% (inactive)
O=[N+]([O-])c1ccc(-n2[nH]nnc2=S)cc1 | 123% (inactive)
Cc1ccc(-c2cc3c(cc2O)C2CCCCC2(N2CCOCC2)O3)cc1 (stereo not given) | 87.9% (inactive)
Cn1cc(-c2nnc(-c3cn(C)c4ncc(Br)cc34)o2)c2ccccc21 | 39.3% (inactive)
C=C1C(=O)O[C@H]2[C@H]1CC/C(COC(=O)NCc1nc3ccccc3[nH]1)=C\CC[C@@]1(C)O[C@@H]21 | 43.7% (inactive)
CC(C)C1=C[C@@]23CC[C@@H]4[C@](C)(CCC[C@@]4(C)C(=O)N4CCCNCC4)[C@H]2C[C@@H]1[C@H]1C(=O)CCC(=O)[C@H]13 | 101% (inactive)
O=C(CSc1nc2sc3c(c2c(=O)n1-c1ccccc1)CCCCC3)N/N=C/c1cccc([N+](=O)[O-])c1 | 19.2% (inactive)
Cc1nc2n(c(=O)c1CCN1CCC(c3noc4cc(F)ccc34)CC1)CCC[C@@H]2O | 100% (inactive)
CCOC(=O)/C(=C\c1ccc2ccccc2c1)P(=O)(OCC)OCC | -13.1% (active)
c1cnc2[nH]cc(-c3csc(-c4cn(CCCN5CCCCC5)c5ccccc45)n3)c2c1 | 70.2% (inactive)
COc1ccc(O)c(-c2cc(-c3ccc(Cl)cc3)c(C#N)c(=O)[nH]2)c1 | 78.8% (inactive)
C=C(NC(=O)C(=C)NC(=O)c1csc(C2=NC3c4csc(n4)C4NC(=O)c5csc(n5)C(C(C)(O)C(C)O)NC(=O)C5CSC(=N5)C(=CC)NC(=O)C(C(C)O)NC(=O)c5csc(n5)C3(CC2)NC(=O)C(C)NC(=O)C(=C)NC(=O)C(C)NC(=O)C(C(C)CC)NC2C=Cc3c(C(C)O)cc(nc3C2O)C(=O)OC4C)n1)C(N)=O (stereo not given) | -55.6% (active)
O=C1[C@H]2Cc3c([nH]c4ccccc34)[C@@H](c3ccc(Br)cc3)N2C(=O)CN1C1CCN(Cc2ccccc2)CC1 | -4.01% (active)
Cc1cc2c(-c3nc4ccccn4c3NC3CCCCC3)c(O)c(O)cc2c(O)c1-c1c(C)cc2c(-c3nc4ccccn4c3NC3CCCCC3)c(O)c(O)cc2c1O | 13.9% (inactive)
COc1cc(-c2nc3sccn3c2-c2ccnc(NCCNS(=O)(=O)c3ccc(Cl)cc3)n2)ccc1F | 29.7% (inactive)
c1ccc(Cn2cc3c(c2)-c2nc(Nc4ccccc4)ncc2CC3)cc1 | 115% [100 µM] (inactive)
Oc1c(Cl)cc(Cl)cc1/C=N/Nc1nnc(N/N=C/c2cc(Cl)cc(Cl)c2O)c2ccccc12 | -29.9% (active)
O=C1C(Cl)=C(Nc2ccccn2)C(=O)c2ccccc21 | 37.1% (inactive)
NC(=O)CCCN1C/C(=C\c2ccccc2)C(=O)c2ccccc21 | 90.8% (inactive)
CSc1nc(-c2ccco2)c2c(N)[nH]nc2n1 | 113% (inactive)

SMILES | growth
COc1ccc(-c2[nH]ncc2-c2cc(OC)c(OC)c(OC)c2)cc1 | -4.91% (active)
Clc1ccccc1C(c1ccccc1)(c1ccccc1)n1ccnc1 | 2.94% (active)
CCCCNCC(O)c1cc(-c2ccc(C(F)(F)F)cc2)nc(-c2ccc(C(F)(F)F)cc2)c1 (stereo not given) | -87.9% (active)
NS(=O)(=O)c1ccc(CN=C2NC(=O)S/C2=C\c2ccc(Br)cc2)cc1 | 97.1% (inactive)
O=[N+]([O-])c1cccc(/C=C/c2ccc3ccccc3n2)c1 | 71.2% (inactive)
O=C(CC(C(=O)c1ccccc1)N1CCOCC1)c1ccccc1 (stereo not given) | 101% (inactive)
C=C(C)[C@@H]1CC[C@]2(COP(=O)(OCC)OCC)CC[C@]3(C)[C@H](CC[C@@H]4[C@@]5(C)CC[C@H](OP(=O)(OCC)OCC)C(C)(C)[C@@H]5CC[C@]43C)[C@@H]12 | 22.1% (inactive)
COC(=O)c1cccc(NC2=CC(=O)C(C)=C(C)C2=O)c1 | 65.9% (inactive)
C=CCn1c(SCC(=O)Nc2ccc(C(=O)/C=C/c3ccccc3)cc2)nnc1-c1ccc(OC)c(OC)c1 | 59.5% (inactive)
CCCOc1cc2ccccc2cc1C(=O)Nc1nc(NC)c2c(ccc3nccc32)[nH]1 | -59.7% (active)
CN1CCN(c2ccc(/C=N/n3cnc4oc(-c5ccccc5)cc4c3=N)cc2)CC1 | 97.6% (inactive)
Cc1ccccc1/C=C/C(=O)c1cccc(OCCCOc2cccc(C(=O)/C=C/c3ccccc3C)c2)c1 | 108% [3 µM] (inactive)
Cc1cc(N2CCCC2)nc(NCc2cc(Nc3ccnc4cc(Cl)ccc34)ccc2F)n1 | -58.7% (active)
C=CCn1c(SCC(=O)Nc2ccc(OC)cc2)nnc1-c1ccc(Cl)cc1 | 81% (inactive)
CCOC(=O)c1c(NCC(=O)Nc2cccc([N+](=O)[O-])c2)sc2c1CCCC2 | -77.2% (active)
COc1cc(-c2nc3ccccc3[nH]2)ccc1OCc1nnc(-c2ccc(CC(C)C)cc2)o1 | 94.1% (inactive)
O=C(c1c(F)ccc(NS(=O)(=O)N2CC[C@@H](F)C2)c1F)c1c[nH]c2ncc(-c3cnc(C4CC4)nc3)cc12 | 54.7% (inactive)
COc1ncnc2c1cnn2C | 106% (inactive)
Cc1cc(N2CCCCC2)nc(N(CCCNc2ccnc3cc(Cl)ccc23)Cc2ccco2)n1 | 6.73% (active)
COc1ccc(Cc2cnc(NC(=O)c3sc4ccccc4c3Cl)s2)cc1 | 23.5% (inactive)
